Test results: the supplement of paper PMC3724861
Only a selection was taken, and hits are over-represented in it overall. The hit rate among all sequences tested is not known here. Unmarked numbers belong to inactive results.

system: T1, Caupolican (Caup) homeodomain DNA-binding domain; experiment: PBM E-score (8-mer, recovered from the published 9-mer minima) (E-score (dimensionless, -0.5 to 0.5)); Drosophila protein; higher = stronger relative binding preference, active = 0.31 or more
T1 sequence: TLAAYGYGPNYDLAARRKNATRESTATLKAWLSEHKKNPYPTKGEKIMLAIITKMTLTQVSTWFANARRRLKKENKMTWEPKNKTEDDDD
Procedure, shortened: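 Caup's homeodomain DNA-binding domain (residues 214-303) was made by in vitro transcription and translation and applied at 100 nM to custom-designed protein binding microarrays. Each value is an enrichment score that gives relative binding preference for a short DNA word, with higher meaning stronger. The 8-mer values were recovered from published 9-mer scores, each of which was the minimum of its two constituent 8-mer scores. A cutoff of 0.31 marks candidate sites.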

Row | Sequence | PBM E-score
1 | AATTACCA | 0.184
2 | CTGGGCCA | -0.265
3 | CGTAATGA | 0.094
4 | TCCGCAAA | -0.0879
5 | CCATGAAC | 0.0647
6 | CTCTGAAG | -0.17
7 | ATGGTACG | 0.0989
8 | GGTGTTTA | 0.124
9 | CCATACAC | 0.105
10 | CATACATG | 0.44 (active)
11 | ACTGATCC | 0.062
12 | AGAGGATA | 0.0175
13 | ATATGGTC | 0.105
14 | GTAACGTA | 0.198
15 | TCACAAGA | 0.131
16 | ACATCGCT | 0.178
17 | ATAACAAA | 0.205
18 | TGCATGCA | 0.0646
19 | AACCAACT | 0.143
20 | AAATCACA | 0.108
21 | GACATGCC | 0.35 (active)
22 | GATACATA | 0.321 (active)
23 | ATAGTACG | 0.0984
24 | AACCATGT | 0.347 (active)
25 | GGTACAAC | 0.32 (active)
26 | ATGATGAA | 0.158

Row | Sequence | PBM E-score
27 | CTGTCAAG | -0.017
28 | CACATGAA | 0.226
29 | CCAGGTCG | -0.0728
30 | GTTATACA | 0.329 (active)
31 | TCTATCCA | -0.0275
32 | TCCTGTAA | 0.2
33 | AAAATTTC | -0.0281
34 | AGGTAACA | 0.327 (active)
35 | AAACTTTC | -0.0217
36 | TGACAACA | 0.377 (active)
37 | AACACGGG | 0.32 (active)
38 | TACAACAA | 0.387 (active)
39 | GAGCAACA | 0.0811
40 | AATTAGAG | 0.00042
41 | ACTAGCGC | -0.134
42 | AGTTGGTG | -0.0391
43 | ACAACAAG | 0.362 (active)
44 | AATCCGGC | -0.121
45 | CGTGCTGA | 0.0459
46 | GCACAAGA | 0.0557
47 | CGTAGACA | 0.122
48 | ACTTGCAT | 0.137
49 | ATGTTACG | 0.326 (active)
50 | GACCTCTA | -0.142
51 | AATGTTAC | 0.277
52 | CTCACAAG | 0.0655

Row | Sequence | PBM E-score
53 | CACTGCCC | -0.0974
54 | TATACAGA | 0.217
55 | ACATATAT | 0.343 (active)
56 | CGCGTACC | -0.0687
57 | AAGCGGAT | -0.113
58 | TGACTGAA | -0.0626
59 | AACATGGC | 0.328 (active)
60 | ATATAGCC | 0.0657
61 | GACAACAA | 0.342 (active)
62 | GGCAAGTA | 0.101
63 | AATGTAGG | 0.116
64 | ATCAAAAT | 0.131
65 | AGCGGCGG | -0.225
66 | AAAGCCGA | -0.139
67 | ATAAACAA | 0.254
68 | AAATTACT | 0.124
69 | CAGCGAAC | 0.0117
70 | CATGTAAA | 0.421 (active)
71 | CCATATGG | -0.073
72 | CTCGGACA | 0.086
73 | ACCTAGAA | 0.08
74 | ACTACAAG | ≥ 0.378 (active)
75 | AACATCAC | 0.267
76 | CGGCTATC | -0.134
77 | GATATTGA | 0.0675
78 | ATCGTGGA | -0.0656

Row | Sequence | PBM E-score
79 | TATGACAA | 0.314 (active)
80 | AATACACA | 0.311 (active)
81 | CGACATCA | 0.284
82 | ACCTCGCC | -0.212
83 | ACACATAT | 0.323 (active)
84 | AAATGTTG | 0.201
85 | ACAAGCAG | 0.229
86 | CATTGTAG | 0.0869
87 | CGTAGTTA | 0.157
88 | AGACGTGG | -0.0599
89 | CTCCCGAA | -0.138
90 | AAACATTA | 0.233
91 | ATTACATA | ≥ 0.385 (active)
92 | GTGACAAC | 0.303
93 | CTCGTGAA | 0.027
94 | AGATGTCC | 0.234
95 | ACTGTTAA | 0.0659
96 | ATAGCTCA | -0.0365
97 | AAACATTC | 0.209
98 | CCTAAAAC | -0.07
99 | AACATCAA | ≥ 0.316 (active)
100 | AAGAGAAG | -0.0176
101 | AGTTACAC | 0.303
102 | ACATGTGG | 0.308
103 | ACCAATCC | -0.0418
104 | CGGGAAAA | -0.0322

Row | Sequence | PBM E-score
105 | ACAAGTAG | 0.351 (active)
106 | CGCAGCCG | -0.267
107 | AAGCATGC | 0.122
108 | GACAACTC | 0.191
109 | TGAGTGCA | -0.0812
110 | AGATGTTA | 0.286
111 | GACAACGA | 0.179
112 | TTCAACAA | 0.299
113 | AAATACTT | 0.1
114 | ACATACAG | 0.247
115 | AACTTGTA | 0.364 (active)
116 | CTCATCTC | -0.158
117 | AAAGTCAC | 0.0854
118 | CGTCGACA | 0.116
119 | ATACACAA | ≥ 0.341 (active)
120 | CCATGATA | 0.0656
121 | AGTGCGCC | -0.17
122 | ACACGATA | 0.322 (active)
123 | ACTGAGCA | 0.0738
124 | CAACATGC | 0.317 (active)
125 | AGGAACAC | 0.193
126 | GTACACAC | 0.331 (active)
127 | GGTGTACA | 0.327 (active)
128 | CAACAATC | 0.258
129 | AGATTTTA | 0.0905
130 | TCGTGAAA | 0.00205

Row | Sequence | PBM E-score
131 | AAATACAC | 0.312 (active)
132 | GGCAAGCA | -0.119
133 | AAATGTAT | 0.241
134 | GCATGATA | 0.159
135 | CCAACAAG | 0.196
136 | AACGACAT | 0.358 (active)
137 | GGGCTTAC | -0.119
138 | AAGTTCGC | -0.11
139 | CATTACCA | 0.119
140 | GCCATGTA | 0.346 (active)
141 | GATTAACA | 0.292
142 | CTGTACTC | 0.082
143 | GCCCCGGC | -0.316
144 | GATGACAC | 0.219
145 | GATGTACC | 0.366 (active)
146 | GGTGATAA | 0.0536
147 | ACTGAGTC | -0.0541
148 | CTATTCCA | 0.057
149 | AGTGTACC | 0.207
150 | GACTATGA | 0.0441
151 | AAGTATCG | 0.134
152 | ATTGTTAC | 0.307
153 | ATCATGCG | 0.0113
154 | ACGTAATC | 0.155
155 | CATACACC | 0.15
156 | GTAGCAAC | 0.128

Row | Sequence | PBM E-score
157 | GCGTTACA | 0.198
158 | CCGGACAG | 0.0176
159 | CGCGCTAG | -0.142
160 | ACGTTTGG | 0.0157
161 | AGTTCTGG | -0.0428
162 | CACATATG | 0.15
163 | AAATGTCA | 0.266
164 | CTGGGTTC | -0.0931
165 | ATCACATA | 0.239
166 | CGGTTGTC | 0.185
167 | GGATACCC | -0.15
168 | ACACAATA | 0.31 (active)
169 | GTTGTGCA | 0.0605
170 | GTGTATCA | 0.276
171 | GTTACAGA | 0.172
172 | GATTACAC | 0.318 (active)
173 | GTTTGTTA | 0.225
174 | CCCAGCAG | -0.201
175 | ACGAACAA | 0.298
176 | GCGAGAGA | -0.0945
177 | ACGTGTTA | 0.33 (active)
178 | CATGCTGG | 0.0451
179 | ATTGTATC | 0.215
180 | ATAGGCGA | -0.0622
181 | AAGTAACA | 0.306
182 | GAATAACA | 0.301

Row | Sequence | PBM E-score
183 | TAAGTAGA | 0.11
184 | CATCCCTC | -0.0768
185 | CAGCTCAA | -0.125
186 | GTTATTTA | 0.201
187 | AAATACAT | 0.338 (active)
188 | GGTTGTGA | 0.0824
189 | ATATGAAT | 0.107
190 | CAAGCTAG | -0.0491
191 | ACCATCAT | 0.0686
192 | ATTTGTTA | 0.219
193 | GGGTAACA | 0.216
194 | ACCAGTGC | -0.019
195 | ACATGTCA | 0.461 (active)
196 | CCGGTCAA | -0.0503
197 | CCTGGCAA | -0.121
198 | ACGTTCAT | 0.101
199 | ACCGGCGA | -0.156
200 | AGAGTGCG | -0.148
201 | AGATGTAA | 0.336 (active)
202 | CAACTACA | 0.287
203 | AGCTTGTA | 0.368 (active)
204 | ATGTACAA | 0.453 (active)
205 | CGTTACAA | 0.289
206 | CCAGTAAC | -0.0237
207 | ATACAAGG | 0.283
208 | CCATGTAG | 0.268

Row | Sequence | PBM E-score
209 | TGTAAACA | ≥ 0.36 (active)
210 | CATATACA | 0.298
211 | GCACACAA | 0.0665
212 | CTTTGCTC | -0.0311
213 | CATCCCGC | -0.146
214 | GTACAATA | 0.306
215 | CGGAGTAG | -0.0319
216 | CAACGTGA | 0.0867
217 | ATAACCGC | 0.0257
218 | CGCCCATA | -0.126
219 | CATACACA | 0.309
220 | TAACGCTA | -0.0254
221 | ACACGTCA | 0.325 (active)
222 | ATTACTAC | 0.293
223 | ATAACAAT | 0.254
224 | CCCAGGCA | -0.162
225 | TATGTCAA | ≥ 0.359 (active)
226 | AGCGTGTC | 0.231
227 | CGTGTATA | 0.321 (active)
228 | AGTAACAT | 0.316 (active)
